The full data set covers some 8,800 targets. This sample favours those with a hit. About 0.5% of all pairs of compound and target were hits.
Legend:
Test in all cases: log2 fold change, soluble protein after heating vs DMSO (PISA); higher = thermal stabilisation; K562 lysate, 10 uM; active = over 0.2 and 3.5 SD of the protein, either way, in both replicates (recomputed)
[1] = compound: Cc1cn(-c2cc(NC(=O)c3ccc(C)c(Nc4nccc(-c5cccnc5)n4)c3)cc(C(F)(F)F)c2)cn1 [nilotinib]
Outline: (§1)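 Dounce homogenisation of K562 pellets in PBS pH 7.4 with 1 mM MgCl2 produced a crude extract, used at 1 mg/mL protein. Exposure to 10 μM compound lasted 30 min, and aliquots were then heated for 3 min across 48°C-58°C, pooled and brought to 0.5% NP-40 at 4°C. The supernatant after 21,000xg for 90 min was quantified by TMTpro 16plex LC-MS/MS with channel sums equalised. Duplicate values are given as log-two fold change in thermal stability relative to solvent controls.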

[2] = compound: Cc1nc(Nc2n[nH]c3c2CN(C(=O)N[C@H](CN(C)C)c2ccccc2)C3(C)C)c2sccc2n1
Outline: as §1

[3] = compound: Cc1nc(Nc2ncc(C(=O)Nc3c(C)cccc3Cl)s2)cc(N2CCN(CCO)CC2)n1 [dasatinib]
Outline: as §1

[4] = compound: Cc1ncc(-c2ccnc(Nc3ccc(S(C)(=O)=O)cc3)n2)n1C(C)C
Outline: as §1

[5] = compound: Cn1cc(-c2ccc3c(c2)CCN3C(=O)Cc2cccc(C(F)(F)F)c2)c2c(N)ncnc21
Outline: as §1

[6] = compound: Cn1cc(CNCC2CCN(c3ncc(C(=O)NO)cn3)CC2)c2ccccc21 [quisinostat]
Outline: as §1

[7] = compound: Cn1cncc1[C@@](N)(c1ccc(Cl)cc1)c1ccc2c(c1)c(-c1cccc(Cl)c1)cc(=O)n2C [tipifarnib]
Outline: as §1

[8] = compound: NC(=O)Nc1cc(-c2cccc(F)c2)sc1C(=O)N[C@H]1CCCNC1
Outline: as §1

[9] = compound: NC(=O)c1cnc(N[C@@H]2CCCC[C@@H]2N)nc1Nc1cccc(-n2nccn2)c1
Outline: as §1

[10] = compound: NC1(c2ccc(-c3nc4ccn5c(=O)[nH]nc5c4cc3-c3ccccc3)cc2)CCC1
Outline: as §1

[11] = compound: NCC(=O)Nc1ccc(-n2nc(C(F)(F)F)cc2-c2ccc3c(ccc4ccccc43)c2)cc1
Outline: as §1

[12] = compound: O=C(CCCCCCC(=O)Nc1ccccc1)NO [vorinostat]
Outline: as §1

[13] = compound: O=C(O)c1ccc2c(c1)nc(Nc1cccc(Cl)c1)c1ccncc12 [silmitasertib]
Outline: as §1

[14] = compound: O=C1NC(=O)C(c2cnc3ccccn23)=C1c1cn2c3c(cc(F)cc13)CN(C(=O)N1CCCCC1)CC2
Outline: as §1

[15] = compound: c1cn2cc(-c3ccc4cn[nH]c4c3)nc(Nc3ccc(N4CCOCC4)cc3)c2n1 [entospletinib]
Outline: as §1

Measured: log2 fold change

HMGA1 (UniProt P17096)
Chain of UniProt P17096 (P17096 whole entry, looked up): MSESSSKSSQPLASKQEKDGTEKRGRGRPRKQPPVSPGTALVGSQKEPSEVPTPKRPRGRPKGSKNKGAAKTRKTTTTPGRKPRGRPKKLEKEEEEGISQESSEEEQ
inactive: [1] 0.035 | [2] 0.039 | [3] -0.012 | [4] 0.014 | [5] -0.08 | [6] -0.018 | [7] 0.032 | [8] -0.004 | [9] -0.025 | [10] -0.059 | [11] 0.056 | [12] 0.111 | [13] 0.001 | [14] 0.038 | [15] -0.011

HSD17B12 (UniProt Q53GQ0)
Chain of UniProt Q53GQ0 (Q53GQ0 whole entry, looked up): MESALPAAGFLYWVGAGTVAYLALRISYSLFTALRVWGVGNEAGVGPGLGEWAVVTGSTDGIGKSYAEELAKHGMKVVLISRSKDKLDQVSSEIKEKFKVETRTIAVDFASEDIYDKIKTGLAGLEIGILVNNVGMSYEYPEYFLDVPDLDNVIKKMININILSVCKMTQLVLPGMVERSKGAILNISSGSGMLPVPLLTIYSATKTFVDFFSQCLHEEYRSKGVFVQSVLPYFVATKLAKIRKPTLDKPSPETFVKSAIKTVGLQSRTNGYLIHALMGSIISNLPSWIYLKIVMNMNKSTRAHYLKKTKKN
inactive: [1] -0.024 | [2] -0.04 | [3] 0.016 | [4] 0.033 | [5] 0.007 | [6] 0.073 | [7] -0.118 | [8] 0.058 | [9] 0.012 | [10] -0.045 | [11] 0.025 | [12] -0.009 | [13] -0.05 | [14] -0.078 | [15] 0.041

INTS1 (UniProt Q8N201)
inactive: [1] -0.041 | [2] 0.012 | [3] -0.087 | [4] 0.035 | [5] 0.028 | [6] -0.01 | [7] 0.017 | [8] 0.016 | [9] -0.038 | [10] 0.011 | [11] 0.014 | [13] 0.027 | [14] -0.034 | [15] 0.003
active: [12] -0.409

HAUS2 (UniProt Q9NVX0)
Chain of UniProt Q9NVX0 (Q9NVX0 whole entry, looked up): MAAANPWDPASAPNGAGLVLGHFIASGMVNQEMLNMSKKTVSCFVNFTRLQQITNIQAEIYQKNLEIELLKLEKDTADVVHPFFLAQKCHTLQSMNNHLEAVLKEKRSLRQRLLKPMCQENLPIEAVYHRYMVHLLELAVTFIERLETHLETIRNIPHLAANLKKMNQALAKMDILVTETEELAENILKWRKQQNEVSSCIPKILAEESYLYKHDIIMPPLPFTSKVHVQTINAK
active: [12] -0.514
inactive: [1] 0.036 | [2] -0.033 | [3] -0.028 | [4] 0.069 | [5] 0.05 | [6] -0.04 | [7] -0.034 | [8] -0.014 | [9] -0.094 | [10] 0.037 | [11] -0.052 | [13] -0.037 | [14] 0.039 | [15] -0.029

HIST2H2AA3 (UniProt Q6FI13)
inactive: [1] 0.135 | [2] -0.098 | [3] 0.081 | [4] 0.035 | [5] -0.041 | [6] 0.064 | [7] 0.058 | [8] 0.076 | [9] 0.01 | [10] 0.048 | [11] -0.056 | [12] 0.12 | [13] -0.073 | [14] 0.068 | [15] -0.106

GSK3A (UniProt P49840)
Chain of UniProt P49840 (P49840 whole entry, looked up): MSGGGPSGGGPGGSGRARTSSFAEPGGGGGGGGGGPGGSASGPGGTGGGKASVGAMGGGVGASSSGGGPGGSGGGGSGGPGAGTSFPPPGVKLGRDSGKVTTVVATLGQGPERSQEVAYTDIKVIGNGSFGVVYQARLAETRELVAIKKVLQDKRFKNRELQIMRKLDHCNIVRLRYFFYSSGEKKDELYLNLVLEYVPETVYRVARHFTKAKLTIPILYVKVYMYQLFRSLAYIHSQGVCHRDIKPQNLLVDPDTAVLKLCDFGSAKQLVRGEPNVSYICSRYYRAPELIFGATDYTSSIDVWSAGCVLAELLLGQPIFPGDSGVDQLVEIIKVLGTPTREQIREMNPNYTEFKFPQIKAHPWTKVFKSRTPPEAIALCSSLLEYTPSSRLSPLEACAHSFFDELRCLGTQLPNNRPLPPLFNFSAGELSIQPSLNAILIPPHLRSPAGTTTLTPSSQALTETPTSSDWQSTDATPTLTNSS
inactive: [1] 0.026 | [2] 0.425 | [3] 0.021 | [5] 0.048 | [6] -0.009 | [7] -0.008 | [8] -0.024 | [9] 0.099 | [10] -0.006 | [11] -0.019 | [12] 0.265 | [13] 0.382 | [14] 0.456 | [15] 0.014
active: [4] 0.562

HSPA14 (UniProt Q0VDF9)
active: [12] -0.226
inactive: [1] -0.032 | [2] -0.001 | [3] -0.018 | [4] 0.009 | [5] 0.034 | [6] -0.026 | [7] 0.021 | [8] 0.037 | [9] 0.001 | [10] -0.025 | [11] -0.022 | [13] 0.035 | [14] -0.007 | [15] -0.009

GRK2 (UniProt P25098)
active: [2] 0.393 | [8] 0.397 | [12] -0.225
inactive: [1] 0.001 | [3] -0.058 | [4] 0.01 | [5] 0 | [6] 0.034 | [7] -0.001 | [9] 0.043 | [10] -0.027 | [11] -0.055 | [13] 0.066 | [14] -0.026 | [15] -0.006

GTF2H1 (UniProt P32780)
Chain of UniProt P32780 (P32780 whole entry, looked up): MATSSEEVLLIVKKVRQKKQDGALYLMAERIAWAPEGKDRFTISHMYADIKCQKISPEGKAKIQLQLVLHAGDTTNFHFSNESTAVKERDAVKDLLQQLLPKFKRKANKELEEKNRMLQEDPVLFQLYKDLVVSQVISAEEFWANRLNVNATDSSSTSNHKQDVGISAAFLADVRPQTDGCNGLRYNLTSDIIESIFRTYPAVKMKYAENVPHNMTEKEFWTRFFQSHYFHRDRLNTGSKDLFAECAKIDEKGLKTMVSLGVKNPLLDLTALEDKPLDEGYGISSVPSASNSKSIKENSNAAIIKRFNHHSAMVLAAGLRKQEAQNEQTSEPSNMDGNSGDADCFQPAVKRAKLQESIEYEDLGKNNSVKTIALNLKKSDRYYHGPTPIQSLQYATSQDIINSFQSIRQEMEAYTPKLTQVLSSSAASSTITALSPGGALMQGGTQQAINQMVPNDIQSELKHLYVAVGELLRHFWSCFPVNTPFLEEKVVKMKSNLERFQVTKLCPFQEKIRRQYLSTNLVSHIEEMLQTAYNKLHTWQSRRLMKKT
active: [12] -0.412
inactive: [1] 0.009 | [2] 0.013 | [3] -0.012 | [4] -0.04 | [5] 0.043 | [6] -0.064 | [7] 0.084 | [8] 0.06 | [9] 0.037 | [10] -0.036 | [11] -0.019 | [13] 0 | [14] -0.024 | [15] 0.035

GTF2H4 (UniProt Q92759)
Chain of UniProt Q92759 (Q92759 whole entry, looked up): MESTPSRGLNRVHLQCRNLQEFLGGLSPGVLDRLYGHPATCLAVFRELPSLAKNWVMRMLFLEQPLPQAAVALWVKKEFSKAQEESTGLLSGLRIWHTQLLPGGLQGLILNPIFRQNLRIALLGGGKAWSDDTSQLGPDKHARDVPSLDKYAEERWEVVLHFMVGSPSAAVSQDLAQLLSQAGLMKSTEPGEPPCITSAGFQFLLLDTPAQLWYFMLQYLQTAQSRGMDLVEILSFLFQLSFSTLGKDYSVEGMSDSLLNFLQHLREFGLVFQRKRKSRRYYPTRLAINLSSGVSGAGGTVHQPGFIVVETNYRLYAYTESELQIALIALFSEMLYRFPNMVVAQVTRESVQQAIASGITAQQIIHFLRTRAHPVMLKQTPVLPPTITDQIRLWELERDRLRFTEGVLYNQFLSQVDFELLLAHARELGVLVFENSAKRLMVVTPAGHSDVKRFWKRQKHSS
inactive: [1] 0.006 | [2] 0.021 | [3] 0.003 | [4] 0.019 | [5] -0.011 | [6] -0.029 | [7] -0.008 | [8] 0.07 | [9] 0.04 | [10] -0.08 | [11] 0.01 | [13] -0.021 | [14] -0.021 | [15] 0.046
active: [12] -0.24

GORASP1 (UniProt Q9BQQ3)
Chain of UniProt Q9BQQ3 (Q9BQQ3 whole entry, looked up): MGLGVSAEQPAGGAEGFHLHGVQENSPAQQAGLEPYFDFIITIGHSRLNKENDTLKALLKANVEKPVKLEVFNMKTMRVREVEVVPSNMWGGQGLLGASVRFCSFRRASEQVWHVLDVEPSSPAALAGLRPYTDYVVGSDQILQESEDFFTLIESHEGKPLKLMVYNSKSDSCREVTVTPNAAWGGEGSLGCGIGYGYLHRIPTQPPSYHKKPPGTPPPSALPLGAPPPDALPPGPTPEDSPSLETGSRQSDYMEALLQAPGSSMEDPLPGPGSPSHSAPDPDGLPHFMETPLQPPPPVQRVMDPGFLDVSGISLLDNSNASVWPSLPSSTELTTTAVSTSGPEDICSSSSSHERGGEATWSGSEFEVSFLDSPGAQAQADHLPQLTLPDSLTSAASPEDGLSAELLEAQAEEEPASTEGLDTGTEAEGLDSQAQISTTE
inactive: [1] 0.011 | [2] -0.02 | [3] -0.019 | [4] 0.034 | [5] 0.048 | [6] 0.034 | [7] -0.006 | [8] -0.071 | [9] 0.177 | [10] -0.11 | [11] -0.041 | [12] -0.01 | [13] 0.067 | [14] -0.018 | [15] -0.09

IMPDH2 (UniProt P12268)
inactive: [1] 0 | [2] -0.009 | [3] -0.036 | [4] -0.009 | [5] 0.004 | [6] -0.073 | [7] 0.029 | [8] 0.006 | [9] -0.016 | [10] 0.031 | [11] 0.002 | [13] 0.004 | [14] 0.004 | [15] 0.014
active: [12] -1.14

GTF3C3 (UniProt Q9Y5Q9)
inactive: [1] 0.035 | [2] 0.052 | [3] 0.008 | [4] -0.026 | [5] 0.009 | [6] -0.134 | [7] -0.057 | [8] 0.031 | [9] 0.009 | [10] -0.084 | [11] -0.007 | [13] 0.018 | [14] 0.011 | [15] -0.052
active: [12] -0.291

IMPDH1 isoform 6 (UniProt P20839)
inactive: [1] 0.008 | [2] -0.034 | [3] -0.033 | [4] 0.015 | [5] -0.006 | [6] -0.121 | [7] -0.017 | [8] -0.007 | [9] -0.008 | [10] -0.012 | [11] 0.029 | [13] -0.003 | [14] 0.004 | [15] 0.023
active: [12] -0.897

HSPB1 (UniProt P04792)
Chain of UniProt P04792 (P04792 whole entry, looked up): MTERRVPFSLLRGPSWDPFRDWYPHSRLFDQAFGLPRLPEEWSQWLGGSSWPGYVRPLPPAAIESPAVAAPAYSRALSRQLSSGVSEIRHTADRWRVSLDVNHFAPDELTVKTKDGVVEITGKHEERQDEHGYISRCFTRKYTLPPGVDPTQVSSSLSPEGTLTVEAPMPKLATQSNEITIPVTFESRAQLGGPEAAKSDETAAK
inactive: [1] -0.001 | [2] 0.003 | [3] -0.032 | [4] 0.012 | [5] 0.015 | [6] 0.025 | [7] -0.006 | [8] 0.006 | [9] 0 | [10] 0.006 | [11] 0.019 | [12] -0.013 | [13] -0.027 | [14] -0.001 | [15] 0.013

HK2 (UniProt P52789)
Chain of UniProt P52789 (P52789 whole entry, looked up): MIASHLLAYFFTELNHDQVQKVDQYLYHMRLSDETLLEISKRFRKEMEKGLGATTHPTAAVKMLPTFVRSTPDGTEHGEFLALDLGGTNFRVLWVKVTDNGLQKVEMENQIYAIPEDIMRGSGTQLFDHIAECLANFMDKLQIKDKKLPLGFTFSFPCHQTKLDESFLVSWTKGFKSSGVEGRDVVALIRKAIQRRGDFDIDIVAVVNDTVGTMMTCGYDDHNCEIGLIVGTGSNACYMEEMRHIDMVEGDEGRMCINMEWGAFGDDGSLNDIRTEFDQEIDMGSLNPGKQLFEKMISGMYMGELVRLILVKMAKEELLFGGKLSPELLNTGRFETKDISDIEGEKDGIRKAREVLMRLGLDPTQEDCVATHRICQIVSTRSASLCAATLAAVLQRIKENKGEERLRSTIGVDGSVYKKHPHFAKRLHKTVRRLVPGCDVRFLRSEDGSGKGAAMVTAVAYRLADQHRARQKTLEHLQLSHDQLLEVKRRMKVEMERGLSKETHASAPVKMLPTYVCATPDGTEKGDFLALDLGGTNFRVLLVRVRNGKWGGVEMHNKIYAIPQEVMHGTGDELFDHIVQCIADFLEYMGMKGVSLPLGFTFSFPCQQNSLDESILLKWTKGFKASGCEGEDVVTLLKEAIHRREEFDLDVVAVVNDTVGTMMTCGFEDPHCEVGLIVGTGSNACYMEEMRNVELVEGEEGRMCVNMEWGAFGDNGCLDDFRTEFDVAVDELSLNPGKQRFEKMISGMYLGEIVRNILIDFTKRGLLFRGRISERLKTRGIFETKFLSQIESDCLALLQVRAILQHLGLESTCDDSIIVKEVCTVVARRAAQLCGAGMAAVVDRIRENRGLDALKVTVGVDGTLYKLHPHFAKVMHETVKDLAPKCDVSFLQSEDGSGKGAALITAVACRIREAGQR
active: [12] -0.443
inactive: [1] 0.065 | [2] -0.003 | [3] -0.052 | [4] 0 | [5] 0.033 | [6] -0.079 | [7] -0.01 | [8] 0.048 | [9] 0.035 | [10] -0.031 | [11] -0.018 | [13] 0.038 | [14] 0.007 | [15] 0.022

HNRNPL (UniProt P14866)
Chain of UniProt P14866 (P14866 whole entry, looked up): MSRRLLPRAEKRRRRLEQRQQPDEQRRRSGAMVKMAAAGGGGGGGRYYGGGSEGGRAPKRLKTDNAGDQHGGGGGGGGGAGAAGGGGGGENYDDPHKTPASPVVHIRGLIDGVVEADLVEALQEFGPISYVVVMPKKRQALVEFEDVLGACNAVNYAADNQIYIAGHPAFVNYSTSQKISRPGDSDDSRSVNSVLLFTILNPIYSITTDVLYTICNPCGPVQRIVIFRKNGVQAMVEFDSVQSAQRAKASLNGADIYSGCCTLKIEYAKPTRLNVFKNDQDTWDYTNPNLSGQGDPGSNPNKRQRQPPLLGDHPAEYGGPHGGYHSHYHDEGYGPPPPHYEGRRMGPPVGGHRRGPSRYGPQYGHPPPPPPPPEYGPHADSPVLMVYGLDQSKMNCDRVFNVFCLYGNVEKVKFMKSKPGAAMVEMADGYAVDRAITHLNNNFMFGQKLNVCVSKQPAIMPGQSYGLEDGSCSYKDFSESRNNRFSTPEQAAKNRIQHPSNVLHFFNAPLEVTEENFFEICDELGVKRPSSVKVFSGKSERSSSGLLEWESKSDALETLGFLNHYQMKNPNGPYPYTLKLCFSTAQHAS
inactive: [1] -0.011 | [2] -0.015 | [3] -0.036 | [4] 0.013 | [5] 0.068 | [6] -0.07 | [7] 0.012 | [8] 0.042 | [9] -0.001 | [10] 0.022 | [11] 0.005 | [13] 0.072 | [14] 0.028 | [15] 0.007
active: [12] -0.445

HAUS5 (UniProt O94927)
Chain of UniProt O94927 (O94927 whole entry, looked up): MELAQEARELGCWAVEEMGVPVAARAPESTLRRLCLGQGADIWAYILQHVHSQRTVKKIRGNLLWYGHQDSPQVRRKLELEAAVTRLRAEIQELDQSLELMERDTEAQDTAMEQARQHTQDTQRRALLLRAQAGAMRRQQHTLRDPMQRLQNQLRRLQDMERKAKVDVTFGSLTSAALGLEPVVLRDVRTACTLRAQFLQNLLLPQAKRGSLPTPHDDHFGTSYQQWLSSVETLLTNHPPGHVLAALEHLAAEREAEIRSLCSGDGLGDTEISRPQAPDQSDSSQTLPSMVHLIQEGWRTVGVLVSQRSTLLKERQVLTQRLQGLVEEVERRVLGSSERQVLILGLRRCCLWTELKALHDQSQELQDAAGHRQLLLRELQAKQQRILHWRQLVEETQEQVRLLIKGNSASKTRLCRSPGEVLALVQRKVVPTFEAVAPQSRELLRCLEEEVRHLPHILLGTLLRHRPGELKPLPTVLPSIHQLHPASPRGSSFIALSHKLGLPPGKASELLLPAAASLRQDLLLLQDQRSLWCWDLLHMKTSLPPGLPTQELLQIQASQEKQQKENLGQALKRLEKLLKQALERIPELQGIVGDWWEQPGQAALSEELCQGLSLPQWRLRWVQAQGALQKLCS
inactive: [1] -0.014 | [2] 0.01 | [3] -0.071 | [4] -0.011 | [5] -0.015 | [6] -0.11 | [7] 0.006 | [8] 0.079 | [9] 0.004 | [10] -0.02 | [11] 0.031 | [13] 0.045 | [14] -0.015 | [15] 0.013
active: [12] -0.416

GOLGA1 (UniProt Q92805)
inactive: [1] 0.033 | [2] -0.009 | [3] -0.026 | [4] -0.015 | [5] 0.022 | [6] -0.073 | [7] -0.099 | [8] 0.042 | [9] 0.106 | [10] 0.004 | [11] 0.048 | [12] 0.07 | [13] 0.01 | [14] -0.076 | [15] -0.014

HERC2 (UniProt O95714)
inactive: [1] -0.077 | [2] 0.017 | [3] 0.032 | [4] -0.034 | [5] 0.118 | [6] -0.061 | [7] 0.007 | [8] 0.028 | [9] -0.047 | [10] 0.085 | [11] 0.04 | [12] -0.006 | [13] -0.076 | [14] -0.009 | [15] 0.014

HELQ (UniProt Q8TDG4)
active: [1] -0.486 | [2] -0.433
inactive: [3] 0.021 | [4] 0.051 | [5] -0.028 | [6] -0.024 | [7] 0.033 | [8] -0.013 | [9] 0.122 | [10] 0.009 | [11] -0.003 | [12] 0.001 | [13] 0.076 | [14] 0.017 | [15] -0.103
